Assay results from PubChem BioAssay AID588405 (Sanford-Burnham Center for Chemical Genomics, 2011).
In all, about 360,000 compounds went through this assay and about 6,200 (1.7%) were called active. Shown is part of a subset that was picked to be rich in actives. Unmarked numbers belong to inactive results.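 How the source made its calls: active means inhibition of at least 50% at 20 µM; inactive means the rest.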

assay: Peg3 promoter-driven luciferase inhibitors, primary screen, cell-based, HeLa, luciferase luminescence (AID 588405); settings: HeLa PEG-Prom luciferase reporter, overnight, at 20 µM, active compounds read high

| Structure (SMILES) | inhibition |
| --- | --- |
| CC(=O)Nc1ccc(C=CC(=O)c2ccc([N+](=O)[O-])cc2)cc1 | 4.26% |
| CNC(=O)c1ccsc1NC(=O)c1ccc(S(=O)(=O)N2CCc3ccccc32)cc1 | 50.7% (active) |
| Cc1cccc(CN2CCN(C3CN(Cc4cn(Cc5ccccc5F)nn4)S(=O)(=O)C3)CC2)c1 (stereo not drawn) | -6.63% |
| COc1cnc(-c2ccccn2)nc1Oc1ccc(C(C)(C)C)cc1 | -4.72% |
| CCN(CC)CCCNC(=O)c1ccc2c(=O)n(Cc3ccc4c(c3)OCO4)c(=S)[nH]c2c1 | 56.1% (active) |
| O=C(Cc1ccc([N+](=O)[O-])cc1)Nc1ccc(C(=O)N2CCOCC2)cc1 | -2.85% |
| CN(C)CCNC(=O)c1ccc(Cl)c2cc3ccccc3nc12 | 102% (active) |
| CC(=O)c1cccc(-c2cnc3c(NC=O)cc(-c4ccc(N5CCN(C)CC5)cc4)cn23)c1 | -143% |
| Cc1ccccc1S(=O)(=O)NC(=O)C1(C)CCN1C(=O)Cc1ccc(Cl)cc1Cl (stereo not drawn) | 3.83% |
| CCOC(=O)/C(=N\Nc1ccccc1[N+](=O)[O-])c1csc(Nc2ccccc2)n1 | 20.3% |
| O=C(Nc1ccc(S(=O)(=O)N2CCOCC2)cc1)C1CCN(S(=O)(=O)c2ccc(Cl)cc2)CC1 | 20.9% |
| COc1ccc(NC(=O)C2Cc3c(-c4ccc5c(c4)OCO5)ccnc3O2)cn1 (stereo not drawn) | 21.4% |
| COc1cc(F)c(C2=CC(=O)CC(C)(C)C2)cc1F | -42.1% |
| CN(CC(=O)Nc1ccc(Cl)c(C(F)(F)F)c1)C(=O)CCC(=O)c1ccccc1 | 12.6% |
| Cc1ccc(S(=O)(=O)N(C)C)cc1NC(=O)c1ccc(-n2cncn2)c([N+](=O)[O-])c1 | 6.01% |
| CCc1nc2c(OCc3ccc(Cl)cc3Cl)cccn2c1N(C)C(=O)C(C)C | 14.2% |
| CCOC1=C2[C@H]([C@H]3C(=O)N(c4ccccc4)C(=O)[C@H]3C1)[C@@H](c1ccccc1)N(S(=O)(=O)c1ccc(C)cc1)[C@H]2c1ccccc1 | 16.4% |
| O=C(NC(Cc1ccccc1)C(=O)N1CCCC1C(=O)O)c1ccccc1 (stereo not drawn) | 11.6% |
| O=[N+]([O-])c1ccccc1/C=C/CN1CCC(O)CC1 | 10.2% |
| O=C(NCc1cccnc1)c1cc(C2CCCN(C(=O)C3CCCCC3)C2)on1 (stereo not drawn) | 3.87% |
| COc1cccc(C(NC(C)=O)c2nc(-c3ccccc3OC)cs2)c1 (stereo not drawn) | -8.65% |
| CC(CN1CCCCC1)OC(=O)c1ccccc1Cl (stereo not drawn) | -5.2% |
| COc1ccccc1N1CCN(/N=C\C(Br)=C\c2ccccc2)CC1 | -183% |
| CC(=O)Nc1cnc(-c2ccc(O)cc2C)cn1 | -46.9% |
| Nc1nc2c(ncn2[C@@H]2O[C@H](CNS(=O)(=O)N3CCc4ccccc4C3)[C@@H](O)[C@H]2O)c(=O)[nH]1 | 5.67% |
| O=C1Oc2ccccc2C(=O)/C1=C/c1ccccc1O | 69.8% (active) |
| Cc1ccc(S(=O)(=O)CCC(=O)OCC(=O)N(C)Cc2ccccc2)cc1 | -2.43% |

| Structure (SMILES) | inhibition |
| --- | --- |
| CCC(=O)Nc1nc(C)c(C(=O)Nc2cccc(Cl)c2)s1 | -28.7% |
| Cc1ccc(C(=O)N/C(=C\c2ccco2)C(=O)NC2CCS(=O)(=O)C2)cc1 (stereo not drawn) | 16.9% |
| Fc1cccc(Cc2c(-c3cccc(Cl)c3)nc3ccc(Br)cn23)c1 | -153% |
| CCCC(=O)N1CCC1(C)C(=O)NCc1ccc(C(C)C)cc1 (stereo not drawn) | 1.21% |
| CCOP(=O)(OCC)C(Cc1ccccc1)N=C(c1ccccc1)c1ccccc1 (stereo not drawn) | 41.3% |
| CCNC(=S)Nc1ccc2c(c1)c(=O)n(C)n2Cc1ccc(Cl)cc1 | -3.64% |
| CCOc1cc(N2CCOCC2)c(OCC)cc1NC(=O)COC(=O)[C@H](Cc1c[nH]c2ccccc12)NC(C)=O | 22.9% |
| CN(C)CC(O)COc1ccc(C(C)(C)c2ccc(OCC(O)CN(C)C)cc2)cc1 (stereo not drawn) | 77.5% (active) |
| Cc1ccc(C(=O)N2CC(=O)Nc3ccc(F)cc3C2c2ccc(F)cc2)cc1 (stereo not drawn) | 17.9% |
| CC1(C(=O)Nc2cccc3c2CCCC3)CCN1C(=O)C1(c2ccccc2)CC1 (stereo not drawn) | 11.5% |
| COc1ccc(CNC(=O)C[C@H]2C[C@H](C(=O)N3CCOCC3)[C@@]3(CCC4CCCC4)c4[nH]c5ccc(Cl)cc5c4CCN3C2=O)cc1OC | 56.1% (active) |
| Cc1cc(C)cc(Oc2nc3c(C)cccn3c(=O)c2/C=C(\C#N)C(=O)NC2CCS(=O)(=O)C2)c1 (stereo not drawn) | 61.6% (active) |
| CC1(C(=O)NS(=O)(=O)c2ccccc2)CCN1C(=O)C1CCCCC1 (stereo not drawn) | -0.02% |
| COc1c(C)cc(C(O)c2ncc(-c3cccc(C(F)(F)F)c3)[nH]2)cc1C (stereo not drawn) | 36.8% |
| CCOC1=C2CN(S(=O)(=O)c3ccc(C)cc3)[C@H](c3cccs3)C[C@H]2[C@H]2C(=O)N(c3ccccc3)C(=O)[C@H]2C1 | -59.4% |
| Cc1sc2ncn(CC(=O)NCCCC(=O)N(C)Cc3ccccc3)c(=O)c2c1C | 8.27% |
| COc1ccc(-c2csc(C(O)c3cccc(Cl)c3)n2)cn1 (stereo not drawn) | -7.77% |
| CC1(C(=O)Nc2ccccc2Br)CCN1C(=O)CC1CC1 (stereo not drawn) | 3.67% |
| CC(C)(C)c1cc(C(=O)N/N=C/c2ccc([N+](=O)[O-])s2)n[nH]1 | 50.6% (active) |
| O=C(NCc1ccccc1)C(c1ccco1)N(C(=O)c1csnn1)c1ccccc1F (stereo not drawn) | 5.02% |
| Cc1cc(Br)ccc1NC(=O)c1sc2ncn(CC(=O)N3CCN(c4ccccn4)CC3)c(=O)c2c1C | 1.76% |
| Cn1cncc1C#Cc1c(-c2ccsc2)sc2ccccc12 | 44.3% |
| Brc1ccc2nc(-c3ccccc3)c(Cc3ccccc3)n2c1 | -51% |
| Cn1c(NCc2cccnc2)nc2cc(-c3ccc(F)cc3)sc2c1=O | -200% |
| O=C(Cc1cccc2ccccc12)NNC(=O)Nc1ccc(Cl)cc1 | -102% |
| COc1ccc(NC(=O)CN2C(=O)NC(C)(c3ccccc3)C2=O)cn1 (stereo not drawn) | 1.66% |
